Common to all, as to details: primary human HUVEC with PBMC; actives raise or lower the signal
Read-out in experiment [1]: Macrophage colony-stimulating factor (MCSF), CSF1 (gene 1435)
The experiment can be described thus: BSK_LPS_MCSF: BioMAP Diversity Plus: LPS Assay for Macrophage colony-stimulating factor (MCSF) Biomarker Activity (AID 2283083). In a few lines: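 Bidirectional fitting against DMSO was applied to M-CSF levels read by ELISA at 24 h post-dose. The system pairs human umbilical vein endothelium with peripheral blood mononuclear cells; parallel SRB staining tracked cytotoxicity.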

Read-out in experiment [2]: Tissue Factor, F3 (gene 2152)
In words: BSK_LPS_TissueFactor: BioMAP Diversity Plus: LPS Assay for Tissue Factor Biomarker Activity (AID 2283084). Summed up: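 Compound was added to an endothelial cell/PBMC co-culture, and after 24 h tissue factor (CD142) was read by ELISA. Gain or loss of signal was fitted against a DMSO baseline, and parallel SRB staining (560 nm) tracked overt cytotoxicity.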

Read-out in experiment [3]: Tumor necrosis factor (Homo sapiens) (UniProt P01375)
The experiment can be described thus: BSK_LPS_TNFa: BioMAP Diversity Plus: LPS Assay for Tumour Necrosis Factor alpha (TNFa) Biomarker Activity (AID 2283085). Summed up:
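Human umbilical vein endothelial cells co-cultured with PBMC were exposed to test chemical and TNFa measured by ELISA 24 h after dosing. Bidirectional curve fitting was done relative to DMSO as negative control and baseline.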

Read-out in experiment [4]: Vascular cell adhesion molecule 1 (VCAM1), VCAM1 (gene 7412)
In words: BSK_LPS_VCAM1: BioMAP Diversity Plus: LPS Assay for Vascular cell adhesion molecule 1 (VCAM1) Biomarker Activity (AID 2283086). In a few lines: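 Human umbilical vein endothelial cells co-cultured with peripheral blood mononuclear cells under LPS stimulation were exposed to test chemical for 24 h. VCAM-1 levels were then measured by ELISA, with bidirectional curve fitting relative to DMSO as negative control and baseline.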

Read-out in another experiment: CD38, CD38 (gene 952)
In words: BSK_SAg_CD38: BioMAP Diversity Plus: SAg Assay for CD38 Biomarker Activity (AID 2283087). Summed up:
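Fluorescence ELISA of cell-surface CD38 served as the read-out, with either increase or decrease fitted against DMSO controls. Cells were a human umbilical vein endothelium plus PBMC co-culture under SEB/TSST-1 stimulation, measured 24 h after dosing.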

Read-out in another experiment: CD40, CD40 (gene 958)
In words: BSK_SAg_CD40: BioMAP Diversity Plus: SAg Assay for CD40 Biomarker Activity (AID 2283088). Summed up:
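CD40 is measured by fluorescence ELISA in an endothelial/PBMC primary human co-culture at 24 h post-dose. Fitting is bidirectional, DMSO baseline. Parallel SRB staining (560 nm) flags cytotoxicity.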

Read-out in a further experiment: CD69, CD69 (gene 969)
In words: BSK_SAg_CD69: BioMAP Diversity Plus: SAg Assay for CD69 Biomarker Activity (AID 2283089).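 On AC50: cell surface CD69 protein quantified by ELISA with fluorescence detection.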 Summed up:
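Primary human vascular co-culture (umbilical vein endothelium with peripheral blood mononuclear cells) exposed to test chemical for 24 h. CD69 levels quantified by fluorescence ELISA; DMSO served as negative control for bidirectional fitting.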

Read-out in experiment [5]: Monocyte Chemoattractant Protein-1 (MCP1), CCL2 (gene 6347)
In words: BSK_SAg_MCP1: BioMAP Diversity Plus: SAg Assay for Monocyte Chemoattractant Protein-1 (MCP1) Biomarker Activity (AID 2283090). Summed up: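 MCP-1 levels in the endothelial–PBMC SAg co-culture were quantified by ELISA at 24 h post-dosing; both increases and decreases versus DMSO scored. Cytotoxicity monitored by SRB total protein in parallel cultures.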

Read-out in experiment [6]: E-selectin (Homo sapiens) (UniProt P16581)
The experiment can be described thus: BSK_SAg_Eselectin: BioMAP Diversity Plus: SAg Assay for Eselectin Biomarker Activity (AID 2283091). In a few lines:
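Cell-surface E-selectin is read by ELISA at 24 h in the SAg co-culture of HUVEC and PBMC. Curves are fitted in both directions relative to DMSO. Parallel SRB total-protein staining tracks overt toxicity.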

Read-out in experiment [7]: Monokine induced gamma interferon (MIG), CXCL9 (gene 4283)
The experiment can be described thus: BSK_SAg_MIG: BioMAP Diversity Plus: SAg Assay for Monokine induced gamma interferon (MIG) Biomarker Activity (AID 2283092). Summed up:
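Endothelial cells and PBMC were co-cultured, exposed to test chemicals, and sampled 24 h later. MIG was measured by ELISA, and responses were fitted in both directions relative to DMSO.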

Active and inactive are the calls of the source. How the source made its calls: active means hit-call score of the fitted dose curve at least 0.9, where 1 is the maximum; inactive means score below 0.9.

Chain of E-selectin (Homo sapiens) (P16581 whole entry, looked up): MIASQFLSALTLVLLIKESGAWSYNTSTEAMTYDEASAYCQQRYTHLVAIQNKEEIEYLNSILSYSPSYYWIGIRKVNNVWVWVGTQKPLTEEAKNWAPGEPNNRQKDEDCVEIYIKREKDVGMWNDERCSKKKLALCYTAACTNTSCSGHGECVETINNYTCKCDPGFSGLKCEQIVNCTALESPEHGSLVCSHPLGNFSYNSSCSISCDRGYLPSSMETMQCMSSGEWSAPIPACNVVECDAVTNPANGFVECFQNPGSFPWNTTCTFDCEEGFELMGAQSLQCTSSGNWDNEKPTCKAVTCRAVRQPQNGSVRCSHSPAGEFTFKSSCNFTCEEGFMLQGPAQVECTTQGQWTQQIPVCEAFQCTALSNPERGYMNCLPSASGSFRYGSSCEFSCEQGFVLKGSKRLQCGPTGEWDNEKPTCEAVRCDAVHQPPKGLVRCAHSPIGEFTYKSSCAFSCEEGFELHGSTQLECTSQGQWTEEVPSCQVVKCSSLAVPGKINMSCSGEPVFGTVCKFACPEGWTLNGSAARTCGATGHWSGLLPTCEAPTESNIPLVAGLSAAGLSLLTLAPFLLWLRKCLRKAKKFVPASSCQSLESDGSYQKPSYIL
Chain of Tumor necrosis factor (Homo sapiens) (P01375 whole entry, looked up): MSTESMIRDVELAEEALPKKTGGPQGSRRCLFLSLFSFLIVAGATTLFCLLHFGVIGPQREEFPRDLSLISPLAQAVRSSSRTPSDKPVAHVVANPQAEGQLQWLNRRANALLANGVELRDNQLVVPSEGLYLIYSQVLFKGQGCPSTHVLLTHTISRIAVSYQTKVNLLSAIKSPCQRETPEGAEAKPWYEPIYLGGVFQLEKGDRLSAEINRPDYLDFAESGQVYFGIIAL

Take `CC(=O)c1c(C)c([N+](=O)[O-])c(C(C)(C)C)c([N+](=O)[O-])c1C`: the outcome in experiment [1] is “inactive”; in experiment [2] it was “inactive”; in [3], “inactive”; in [4], “inactive”; with CD38, CD38 (gene 952), “inactive”; with CD40, CD40 (gene 958), “inactive”. Moreover, the outcome in the experiment with CD69, CD69 (gene 969) is “inactive”; in experiment [5], “inactive”; in experiment [6] it was “inactive”; in experiment [7], “inactive”.
For `CC(=O)C1(C)CC2=C(CCCC2(C)C)CC1C` (centres undefined), the AC50 in [1] is 8.91 µM (active); in [2], 10.1 µM (active); in [4] it was 13 µM (active); with CD38, CD38 (gene 952), 33 µM (active); with CD40, CD40 (gene 958) it was 15.2 µM (active); with CD69, CD69 (gene 969), 24.5 µM (active). For the same compound, the AC50 in experiment [5] is 23.6 µM (active); in [6], 15.5 µM (active); in experiment [7], 33.9 µM (active). In [3], the outcome was inactive.
Consider `CCCCOC(=O)CCCCCCCC(=O)OCCCC`, for which the outcome was “inactive” in [1]; “inactive” in [2]; “inactive” in [3]; “inactive” in experiment [4]; “inactive” with CD38, CD38 (gene 952); “inactive” with CD40, CD40 (gene 958). For the same compound, the outcome in [5], in experiment [6] and in [7] was inactive.
In the case of `C[C@@H]1CCN(C(=O)[C@H](CCCN=C(N)N)NS(=O)(=O)c2cccc3c2NC[C@H](C)C3)[C@@H](C(=O)O)C1`, the outcome is “inactive” in experiment [1]; “inactive” in experiment [2]; “inactive” in experiment [3]; “inactive” in experiment [4]; “inactive” in the experiment with CD38, CD38 (gene 952); “inactive” in the experiment with CD40, CD40 (gene 958). The outcome with CD69, CD69 (gene 969) was “inactive”; in experiment [5], “inactive”; in [6], “inactive”; in experiment [7], “inactive”.
With `C=C(C)C(=O)OCC(CC)(COC(=O)C(=C)C)COC(=O)C(=C)C`, the outcome in experiment [1] was “inactive”; in [2], “inactive”; in experiment [3] it was “inactive”; in the experiment with CD38, CD38 (gene 952), “inactive”; with CD40, CD40 (gene 958), “inactive”; in the experiment with CD69, CD69 (gene 969), “inactive”. Further, the result in experiment [5] and in [7] was inactive. The concentration at half-maximal activity (AC50) in [4] and in experiment [6] was 19.7 µM (active) in each case.
With `O=C1OC2(c3ccccc31)c1ccc(O)c(Br)c1Oc1c2ccc(O)c1Br`, the AC50 was 20 µM (active) in [1]; 20 µM (active) in experiment [2]; 20 µM (active) in experiment [4]; 20 µM (active) in the experiment with CD38, CD38 (gene 952); 28.8 µM (active) with CD40, CD40 (gene 958); 20 µM (active) with CD69, CD69 (gene 969). Further, the AC50 in experiment [5] was 20 µM (active); in experiment [6], 26 µM (active). Also, the outcome in experiment [3] and in experiment [7] was inactive.
Consider `c1ccc2cc(Nc3ccc(Nc4ccc5ccccc5c4)cc3)ccc2c1`, for which the outcome in experiment [1] was “inactive”; in experiment [2], “inactive”; in [3], “inactive”; in experiment [4] it was “inactive”; with CD38, CD38 (gene 952), “inactive”; with CD40, CD40 (gene 958) it was “inactive”. For the same compound, the outcome was “inactive” with CD69, CD69 (gene 969); “inactive” in experiment [5]; “inactive” in [6]; “inactive” in experiment [7].

The record behind these values is PubChem BioAssay (EPA / NIEHS).
